± gives the standard deviation of the averaged measurements.
These compounds were tested on E18 rat cortical neuron-glia co-culture (assay: fiber score / MBP score (myelination specific beyond OL differentiation) (ratio); higher = more myelination-specific MBP alignment). Details: 1 µM; treatment time: 8 days (DIV5-DIV13).
In short: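 Library compounds were applied at 1 or 5 µM in myelination medium, DIV5 to DIV13, to primary E18 rat cortical co-cultures grown at 20,000 cells/well in 96-well plates. After 4 % paraformaldehyde fixation and MBP/Olig2/DAPI immunostaining, four 10X fields per well in duplicate wells were scored. Each value is continuous MBP fiber length per Olig2+ nucleus divided by thresholded MBP area × intensity per Olig2+ nucleus.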

| SMILES | fiber score / MBP score |
| --- | --- |
| C/C(=C\C(=O)OCCCCCCCCC(=O)O)C[C@@H]1OC[C@H](C[C@@H]2O[C@H]2[C@@H](C)[C@H](C)O)[C@@H](O)[C@H]1O [Mupirocin] | 0.423 |
| OCc1cc(C(O)CNCCCCCCOCCCCc2ccccc2)ccc1O (stereo not drawn) [Salmeterol] | 0.225 |
| CO[C@H]1/C=C/O[C@@]2(C)Oc3c(C)c(O)c4c(O)c(c(/C=N/N5CCN(C)CC5)c(O)c4c3C2=O)NC(=O)/C(C)=C\C=C\[C@H](C)[C@H](O)[C@@H](C)[C@@H](O)[C@@H](C)[C@H](OC(C)=O)[C@@H]1C [Rifampicin] | 0.964 |
| C[C@]12C=CC(=O)C=C1CC[C@@H]1[C@@H]2C(=O)C[C@@]2(C)[C@H]1CC[C@]2(O)C(=O)CO [Prednisone] | 0.839 |

Same assay, conditions: 5 µM; treatment time: 8 days (DIV5-DIV13)

| SMILES | fiber score / MBP score |
| --- | --- |
| CO[C@H]1/C=C/O[C@@]2(C)Oc3c(C)c(O)c4c(O)c(c5c(nc6cc(C)ccn65)c4c3C2=O)NC(=O)/C(C)=C\C=C\[C@H](C)[C@H](O)[C@@H](C)[C@@H](O)[C@@H](C)[C@H](OC(C)=O)[C@@H]1C [Rifaximin] | 0.73 |
| CN(C)CCCN1c2ccccc2CCc2ccccc21 [Imipramine] | 0.517 |
| CCCCNC(=O)NS(=O)(=O)c1ccc(C)cc1 [Tolbutamide] | 0.898 |
| CCCCN1CCCCC1C(=O)Nc1c(C)cccc1C (stereo not drawn) [Bupivacaine] | 0.575 |
| COc1cc(N)c(Cl)cc1C(=O)NC1CCN(CCCOc2ccc(F)cc2)CC1OC (stereo not drawn) [Cisapride] | 0.515 |
| CC(C)C(=O)Nc1ccc([N+](=O)[O-])c(C(F)(F)F)c1 [Flutamide] | 0.938 |
| CCOC(=O)C1=C(C)NC(C)=C(C(=O)OC)C1c1cccc(Cl)c1Cl (stereo not drawn) [Felodipine] | 0.858 |
| O=[N+]([O-])c1cccc2cn[nH]c12 [7-Nitroindazole] | 0.753 |
| CCCCC(=O)N(Cc1ccc(-c2ccccc2-c2nnn[nH]2)cc1)[C@H](C(=O)O)C(C)C [Valsartan] | 0.655 |
| CN1CC(=O)N2[C@H](c3ccc4c(c3)OCO4)c3[nH]c4ccccc4c3C[C@@H]2C1=O [Tadalafil] | 0.74 |
| Nc1nc2c(ncn2COCCO)c(=O)[nH]1 [Acyclovir] | 1.1 |
| CC(COc1ccccc1)N(CCCl)Cc1ccccc1 (stereo not drawn) [Phenoxybenzamine] | 0.918 |
| CO[C@@]1(NC(=O)Cc2cccs2)C(=O)N2C(C(=O)O)=C(COC(N)=O)CS[C@@H]21 [Cefoxitin] | 0.686 |
| COc1cc(/C=C/c2ccc(O)cc2)cc(OC)c1 [Pterostilbene] | 0.668 |
| CCN(CC)C(=O)C1(c2ccccc2)CC1CN (stereo not drawn) [Milnacipran] | 0.817 |
| COCCCOc1ccnc(C[S+]([O-])c2nc3ccccc3[nH]2)c1C (stereo not drawn) [Rabeprazole] | 0.912 |
| Nc1ccn([C@H]2CC[C@@H](CO)O2)c(=O)n1 [Zalcitabine] | 0.902 |
| COc1ccc2cc([C@H](C)C(=O)O)ccc2c1 [Naproxen] | 0.859 |
| CC(C)[C@H](N)C(=O)OCCOCn1cnc2c(=O)nc(N)[nH]c21 [Valaciclovir] | 0.774 |
| CC(=O)O[C@]1(C(C)=O)CC[C@H]2[C@@H]3C=C(C)C4=CC(=O)CC[C@]4(C)[C@H]3CC[C@@]21C [Megestrol acetate] | 0.795 |

| SMILES | fiber score / MBP score |
| --- | --- |
| NC(N)=Nc1nc(CSCC/C(N)=N/S(N)(=O)=O)cs1 [Famotidine] | 0.752 |
| COc1cc(C)c(/C=C/C(C)=C/C=C/C(C)=C/C(=O)O)c(C)c1C [Acitretin] | 1.45 |
| CCOC(=O)OC(C)OC1=C(C(=O)Nc2ccccn2)N(C)S(=O)(=O)c2ccccc21 (stereo not drawn) [Ampiroxicam] | 1.01 |
| CCOC(=O)[C@H](CCc1ccccc1)N[C@@H](C)C(=O)N1Cc2ccccc2C[C@H]1C(=O)O [Quinapril] | 0.825 |
| C#C[C@]1(O)CC[C@H]2[C@@H]3CCc4cc(O)ccc4[C@H]3CC[C@@]21C [Ethinyl Estradiol] | 0.958 |
| CCOC(=O)N1CCC(=C2c3ccc(Cl)cc3CCc3cccnc32)CC1 [Loratadine] | 0.575 |
| Clc1ccccc1C(c1ccccc1)(c1ccccc1)n1ccnc1 [Clotrimazole] | 1.15 |
| CC(C)C[C@H](NC(=O)[C@@H](O)[C@H](N)Cc1ccccc1)C(=O)O [Ubenimex] | 1.09 |
| COc1nc(C)nc(Cl)c1NC1=NCCN1 [Moxonidine] | 0.82 |
| C[C@@H](O)[C@H]1C(=O)N2C(C(=O)O)=C(S[C@@H]3CN[C@H](C(=O)N(C)C)C3)[C@H](C)[C@H]12 [Meropenem] | 0.804 |
| CC(=O)OCC(=O)[C@@]1(O)CC[C@H]2[C@@H]3C[C@H](C)C4=CC(=O)C=C[C@]4(C)[C@H]3[C@@H](O)C[C@@]21C [Methylprednisolone acetate] | 0.413 |
| C[C@H]1C[C@H]2[C@@H]3CCC4=CC(=O)C=C[C@]4(C)[C@@]3(Cl)[C@@H](O)C[C@]2(C)[C@@]1(O)C(=O)CO [Beclomethasone] | 0.822 ± 0.021 |
| COc1cc(-c2ccc(=O)[nH]n2)ccc1OC(F)F [Zardaverine] | 0.397 |
| CN1CCN(C2=Nc3ccccc3Oc3ccc(Cl)cc32)CC1 [Loxapine] | 0.903 |
| COc1ccc(CC2c3cc(OC)c(OC)cc3CC[N+]2(C)CCC(=O)OCCCCCOC(=O)CC[N+]2(C)CCc3cc(OC)c(OC)cc3C2Cc2ccc(OC)c(OC)c2)cc1OC (stereo not drawn) [Atracurium] | 0.948 |
| C/C(=C\C(=O)OCCCCCCCCC(=O)O)C[C@@H]1OC[C@H](C[C@@H]2O[C@H]2[C@@H](C)[C@H](C)O)[C@@H](O)[C@H]1O [Mupirocin] | 0.41 |
| OCc1cc(C(O)CNCCCCCCOCCCCc2ccccc2)ccc1O (stereo not drawn) [Salmeterol] | 0.0809 |
| CO[C@H]1/C=C/O[C@@]2(C)Oc3c(C)c(O)c4c(O)c(c(/C=N/N5CCN(C)CC5)c(O)c4c3C2=O)NC(=O)/C(C)=C\C=C\[C@H](C)[C@H](O)[C@@H](C)[C@@H](O)[C@@H](C)[C@H](OC(C)=O)[C@@H]1C [Rifampicin] | 0.704 |
| C[C@]12C=CC(=O)C=C1CC[C@@H]1[C@@H]2C(=O)C[C@@]2(C)[C@H]1CC[C@]2(O)C(=O)CO [Prednisone] | 0.736 |

Reference: the supplement of paper PMC4840960
